D1 potentiator: enhances dopamine response at the human D1 receptor; P21728; HEK293 TREx D1 cells, calcium flux, dopamine EC20 potentiation; potentiation, % at 10 µM; 360,000 tested, 0.036% active; AID 504651; in the data active means potentiation above about 30%; further: 0% is about no effect
D1 agonist: agonists of human D1 dopamine receptor; P21728; HEK293 T-REx D1 cells, calcium flux, agonist mode; activation, % at 2 µM; 360,000 tested, 1% active; in the data active means activation above about 30%; further: 0% is about no effect
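Inducible HEK293 T-REx D1 cells, force-coupled to calcium signalling, were plated at 4000 cells/well with tetracycline and held overnight at 30 C. After no-wash calcium dye loading, compound-evoked calcium rise over 180 s flagged agonists.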
BCR signal inh: inhibitors of chronic active B-cell receptor signaling | ABC-DLBCL IkBa-CBG/CBR reporter, luminescence ratio, 4 h | Potency, µM (series often up to 46.1 µM), without a hit: at the top dose activity change, negative = inhibition, hits mostly inhibitors | 340,000 tested, 0.05% active | AID 493014; active means well fitted inhibition curve with a large enough effect in the signal ratio, with a control signal flat, not every such curve was filed as active; inconclusive means small, poorly fitted or top-dose-only effect, or effect the other way, or a change in a side signal; the % refers to the signal ratio;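 further: potency means the concentration at half of the fitted maximal effect; plate controls were basal doxycycline-induced cells for no effect and cells given 10 µM MG132 for full effect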
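TMD8 human ABC-DLBCL cells with doxycycline-inducible IκBα–green luciferase fusion and unfused red luciferase, in 0.5% FBS medium; compounds up to 46 uM, 4 h at 37C. Green/red luminescence ratio, filter-overlap corrected, fitted to concentration-response curves.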
D3 ag: D3 dopamine receptor (human) agonism. P35462. D3R DiscoveRx beta-arrestin cells, luminescence, 90 min. max activation, %. 410,000 tested, 0.58% active. AID 652048; in the data active means max activation above about 30%; further: 0% is about no effect
Target sequence (P35462 whole entry, looked up): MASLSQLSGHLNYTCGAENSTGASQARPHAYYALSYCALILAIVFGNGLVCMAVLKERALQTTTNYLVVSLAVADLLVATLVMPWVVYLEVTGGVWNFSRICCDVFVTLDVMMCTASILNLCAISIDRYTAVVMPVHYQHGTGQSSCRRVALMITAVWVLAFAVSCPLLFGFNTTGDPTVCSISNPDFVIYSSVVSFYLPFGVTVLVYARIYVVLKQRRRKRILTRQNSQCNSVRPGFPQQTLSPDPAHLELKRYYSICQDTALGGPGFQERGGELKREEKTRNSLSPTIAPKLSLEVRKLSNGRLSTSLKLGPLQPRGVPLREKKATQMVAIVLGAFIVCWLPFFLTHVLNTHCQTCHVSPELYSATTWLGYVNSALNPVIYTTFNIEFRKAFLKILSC
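Agonist mode: compounds and dopamine controls were applied to plated cells for 90 min at 37 degrees C after an overnight attachment at 1500 cells/well. Luminescent read-out followed 30 - 60 minutes at room temperature with DiscoveRx detection reagent.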
D1 antagonist: human D1 dopamine receptor antagonism. HEK293 TREx D1 cells, calcium flux, dopamine EC80; stronger effect = lower value. P21728. 360,000 tested, 3.2% active. activity change, negative = inhibition, % at 10 µM; in the data active means activity change below about -30%; further: on the % scale 0 is the no-effect control and ±100 the full control effect
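Inducible Hek293 Trex D1 cells (tetracycline, overnight, 30 C). Calcium dye 30–90 min RT. Antagonist mode: EC80 dopamine added after 180 s compound read.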
D3 antag: blocks the human D3 dopamine receptor. P35462. max response, negative = inhibition, %. D3R cells, DiscoveRx beta-arrestin luminescence, antagonist mode; stronger effect = lower value. 360,000 tested, 2.5% active; in the data active means max response below about -50%; inconclusive means no clear call, values can overlap the other calls; further: on the % scale 0 is the no-effect control and ±100 the full control effect
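Cells expressing the human receptor were seeded at 1500 cells/well, incubated overnight at 37 degrees C in 5% CO2, then exposed to library compounds with dopamine controls for 90 minutes at 37 degrees C before luminescent detection.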
* hit, by the source's call; ? = inconclusive; / = no result shown; ! = not confirmed by another sample; [ ] = another dose, or the depositor's remark. Hits are enriched below; roughly 6% of the tested compounds scored in any of these assays.

SMILES | D1 potentiator | D1 agonist | BCR signal inh | D3 ag | D1 antagonist | D3 antag
Cc1nc(SCC(=O)N(CC(C)C)C2CCS(=O)(=O)C2)c2c(C)c(C)sc2n1 (stereo not given) | -5 | 0 | -1% | 0 | 5 | 55
Cc1cc(C)nc(SCCCNCc2ccc(Br)cc2)n1 | -4 | 36* | 1% | -1 | -28 | -95*
CC(C)Nc1nc2c(S(=O)(=O)c3cccc(Cl)c3)nnn2c2ccsc12 | -8 | 2 | / | -13 | -57* | /
CCOc1ccc(NC(=O)CSC2=Nc3ccccc3C3=NC(CCC(=O)NCc4cccs4)C(=O)N23)cc1 (stereo not given) | 3 | -1 | 6% | 5 | 3 | /
Cc1ccc(NS(=O)(=O)c2cc([N+](=O)[O-])ccc2NNC(=S)Nc2cccc(Cl)c2)c(C)c1 | 9 | 1 | ? | -4 | 4 | -73*
O=C(c1ccncc1)N(Cc1ccco1)Cc1cc2ccccc2[nH]c1=O | 7 | 0 | -3% | 3 | 17 | 19
COc1cccc(C2c3[nH]c4ccccc4c3CCN2Cc2cnc(C)s2)c1OC (stereo not given) | 6 | 1 | ? | 21 | -43* | 102
O=C1CC(SCc2nc3ccccc3[nH]2)C(=O)N1c1ccc(F)cc1 (stereo not given) | -3 | 2 | ? | -4 | 11 | -66*
Cc1cccc(/C=C/C(=O)c2ccc(NC3=NCCCS3)cc2)c1 | -6 | 5 | ? | -2 | -15 | -57*
COCCCN1C(=O)C(CC(=O)NCCCN(C)C)CC(C(=O)N2CCOCC2)=C1C (stereo not given) | / | / | / | 95* | / | 1
O=C1C2CCCCN2C(=O)N1CCCN1CCN(c2ccc(F)cc2)CC1 (stereo not given) | -5 | 1 | 4% | -21 | 0 | -57*
CC(O)(c1cccc(F)c1)c1nc(-c2ccncc2)cs1 (stereo not given) | / | / | / | 1 | / | -24
CCOC(=O)c1cccc(NC(=O)C2CCCN(c3nnc(C)c4c(C)n(-c5ccccc5)nc34)C2)c1 (stereo not given) | 0 | 3 | / | 21 | 10 | /
O=C(COC(=O)Cc1ccc(F)cc1)NCc1ccco1 | -1 | 1 | -2% | 2 | -1 | 2
Cc1ccc(Nc2ccc(-n3ccnc3)nn2)cc1C | -7 | 0 | 2% | -15 | 8 | -7
CCOC(=O)C1CCCN(S(=O)(=O)c2ccc3c(c2)N(C)C(=O)CC(=O)N3C)C1 (stereo not given) | 0 | 2 | 3% | 0 | -45*! | -16
CCOc1ccccc1NC(=O)CN(c1ccc(OC)cc1OC)S(=O)(=O)c1ccccc1[N+](=O)[O-] | -7 | 5 | 0% | 0 | -44* | -1
COc1cc(Cl)c(CN2CCCC(CO)(Cc3ccccc3)C2)cc1OC (stereo not given) | 1 | 1 | 2% | -3 | -13 | 12
O=c1n(Cc2ccc(Cl)cc2)nc2n1-c1ccccc1OC2 | -2 | 0 | / | 7 | 2 | /
CCOC1(OCC)N=C(N)C2(C#N)C(c3cccc(OC)c3OC)C12C#N (stereo not given) | -4 | 2 | 5% | -13 | 3 | 12
O=C(COC(=O)CSc1ccc(F)cc1)NC1CC1 | / | / | / | 1 | / | 16
CC1CCC(NC(=O)c2ccc3c(c2)N(Cc2ccccc2F)C(=O)c2ccccc2S3(=O)=O)CC1 (stereo not given) | 0 | 7 | / | -3 | 2 | /
O=C(COC(=O)C1(c2ccc(F)cc2)CCCC1)NCc1ccc2c(c1)OCO2 | -10 | 10 | ? | -2 | -32* | -11
CCOc1ccc(-c2cn3c(n2)sc2cc(C(=O)NCCCN(CC)CC)ccc23)cc1 | -5 | -1 | / | -18 | -16 | /
CCc1cccc(C)c1NC(=O)C1=C(C)C(=O)OC12CCC(C)CC2 (stereo not given) | -3 | 2 | / | -6 | 0 | /
SMILES | D1 potentiator | D1 agonist | BCR signal inh | D3 ag | D1 antagonist | D3 antag
CCc1cc(C(=O)N2CCOCC2)c(NC2=NS(=O)(=O)c3ccccc32)s1 | 0 | 2 | 4% | 2 | -1 | -69*
COc1ccccc1N(C)S(=O)(=O)c1ccc(Cl)c(C(=O)NNC(=O)c2ccccc2O)c1 | 0 | 0 | -2% | 18 | 8 | 12
COc1ccc(Nc2ccnc3ccccc23)cc1 | -8 | 14 | ? | -7 | -43* | -21
O=C(OCCn1c(=S)sc2ccccc21)c1ccccc1 | / | / | / | 3 | / | -9
CCc1ccc(NC(=O)c2cnc(N3CCN(c4ccccn4)CC3)c3ccccc23)cc1 | -2 | 2 | ? | 21 | -40* | 6
CC(C)C#Cc1cnc2c(c1)C(=O)N([C@H](C)CO)C[C@@H](C)[C@H](CN(C)C(=O)Nc1ccccc1F)O2 | / | / | / | 0 | / | 16
Cc1nnc(SCC(=O)Nc2nccs2)s1 | -6 | -2 | ? | 2 | 6 | 3
Cc1cc(C)cc(NC(=O)N2CCN(c3cc(-c4noc(C)n4)ccc3C)CC2)c1 | 0 | 1 | / | 2 | -17 | /
COc1cccc(OCCCn2cc(/C=C3/C(=N)N4C=C(C)SC4=NC3=O)c3ccccc32)c1 | 0 | 34* | 4% | -5 | -11 | 4
O=C(Cn1cnc2c(NCc3ccccc3)ncnc21)NCCCN1CCCC1=O | / | / | 4% | 34* | / | 24
Cc1cc(=O)[nH]c(N=N/C(=N/Nc2ccc(O)cc2)c2ccccc2)n1 | -1 | 0 | ? | 2 | / | -101*
CN(c1cc(Cl)c2c(c1)OCO2)c1cc2c(c3c1ccn3C)C1CCC2C1 (stereo not given) | / | / | / | -1 | / | -12
c1cnc(N2CCN(Cc3c[nH]c4ccccc34)CC2)nc1 | 2 | 3 | ? | -7 | -8 | -51*
O=C(Nc1ccc(F)c(F)c1)c1ccc(F)c(S(=O)(=O)N2CCOCC2)c1 | -3 | 15 | 0% | / | -33* | /
CCC1CCCCN1C(=O)C1CC(c2cc(Cl)c(OC)cc2OC)=NO1 (stereo not given) | -2 | 3 | 1% | -28 | -8 | 0
Cc1nn(-c2ccc(Cl)cc2)c(=O)c2ccccc12 | 4 | 0 | ? | -4 | -2 | -5
CCCCn1c(=N)n(CCOc2ccc(C)cc2)c2ccccc21 | -3 | 50* | ? | 5 | 32 | 15
O=C(N1CCN(c2ccccc2)CC1)C12CC3CC(CC(C3)C1)C2 | 6 | 2 | 1% | 26 | 14 | 0
COCC(C)NC(=O)NC(=O)c1ccc(Cl)cc1 (stereo not given) | -2 | -2 | ? | -5 | 36 | -104*
COc1cccc(Nc2ccc(-n3ccnc3)nn2)c1 | -8 | 0 | -5% | -11 | -66* | 1
Cc1c(C)n(Cc2ccccc2)c2ccc(C(=O)NCCc3ccccc3Cl)cc12 | -5 | 2 | / | -14 | -6 | /
O=C(COC(=O)/C=C/c1ccc(OC(F)F)cc1)NCc1cccs1 | -3 | 36* | ? | 6 | 3 | -5
COc1ccc(NC(=O)Cn2nc(C)c3c(C)n(-c4ccccc4)nc3c2=O)cc1OC | -3 | 1 | / | 6 | -20 | /
